Screens as filed in PubChem BioAssay.
PNC assembly inh = inhibitors of perinucleolar compartment assembly | PC3M PTB-GFP, PNC prevalence imaging, 16 h; hits give low values | activity change (PNC), negative = inhibition, % at 10 µM | 140,000 compounds, 3.1% hits | AID 2417;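 active means readout at or below -70, meaning at least 70% loss of cells showing the perinucleolar compartment, a nuclear body marking cancer cells; inconclusive means readout between -30 and a set limit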;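 further: plate controls were DMSO wells for no effect and camptothecin positive control wells for full effect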
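PC3M cells stably expressing PTB-GFP, 750–1000 cells/well, treated 16 h at 37 °C with compound (23 nl of library stock), in duplicate. After paraformaldehyde fixation and Hoechst stain, imaged at 20x; PNC prevalence scored by image analysis.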
IMPase Li cell = cell-permeable IMPase inhibitors with lithium potentiation | CHO-M1 cells, IP1 TR-FRET (IP-One), carbachol + lithium | Potency, µM (highest dose often 59.4 µM), without a hit: at the highest dose activity, negative = IMPase inhibition, actives largely listed as inhibitors | 210,000 compounds, 0.35% hits | AID 1457;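 further: IP1 builds up when IMPase is blocked and the TR-FRET signal falls; potency means the concentration at half of the fitted maximal effect; plate controls were basal vehicle for no effect and high inhibitor control for full effect; nearly all actives have a fitted effect of over 50% in size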
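Concentration–response in CHO-M1 cells, lithium-potentiated; 30 min at 37C. IP1 detected by competitive TR-FRET after 10 min lysis at RT. Hill-fitted AC50.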
ALDH1A1 block = ALDH1A1 (human) enzyme inhibition; Purified ALDH1A1, NADH fluorescence, propionaldehyde substrate; AID 1030; Potency, µM (top dose mostly 75.3 µM), without a hit: at the highest dose activity, negative = inhibition, hits mostly inhibitors; P00352; 220,000 compounds, 7.3% hits; active means well fitted inhibition curve with a large enough effect, not every such curve was filed as active; inconclusive means small, poorly fitted or top-dose-only effect, or another doubt; inactive means no such curve, though single readings can be large or run the other way;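 further: potency means the concentration at half of the fitted maximal effect; plate controls were no enzyme wells and a reference inhibitor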
IMPase cell inh = IMPase inhibition in cells. P97697. CHO-M1 cells, IP1 accumulation, HTRF TR-FRET ratio. inhibition (IP1 accumulation), % at 46.1 µM. 120,000 tested, under 10 active; active means well fitted curve in the direction sought with a large enough effect in the signal ratio, not every such curve was filed as active; inconclusive means small, poorly fitted or top-dose-only effect, or a change in a side signal; inactive means no such curve, though single readings can be large or run the other way; the % refers to the signal ratio;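 further: cells stimulated with carbachol in lithium chloride buffer; plate controls were DMSO basal wells for no effect and reference inhibitor wells for full effect; higher means more IMPase inhibition seen as more IP1 and lower FRET ratio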
Target sequence (P97697 whole entry, looked up): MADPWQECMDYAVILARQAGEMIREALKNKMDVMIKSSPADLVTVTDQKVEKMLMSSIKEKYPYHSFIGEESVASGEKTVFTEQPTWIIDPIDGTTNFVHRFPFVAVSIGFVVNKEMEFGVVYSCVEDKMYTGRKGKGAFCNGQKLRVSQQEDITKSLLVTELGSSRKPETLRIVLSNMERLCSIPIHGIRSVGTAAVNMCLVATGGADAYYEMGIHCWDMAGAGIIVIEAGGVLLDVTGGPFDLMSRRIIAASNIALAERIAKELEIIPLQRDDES
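Measured: the HTRF emission ratio (665/620 nm) plus the 620 nm donor channel, each fitted to the Hill equation to give AC50. Cells were CHO-M1 given compounds up to 46 uM and a 30 min carbachol stimulation at 37C.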
HPGD inh = blocks human HPGD enzyme activity. P15428. purified HPGD, NADH fluorescence kinetic, PGE2 substrate. Potency, µM, for the others: top-dose activity change, negative = inhibition, actives largely listed as inhibitors. 150,000 compounds, 4.3% hits; active means well fitted inhibition curve with a large enough effect, not every such curve was filed as active; inconclusive means small, poorly fitted or top-dose-only effect, or another doubt; inactive means no such curve, though single readings can be large or run the other way; further: potency means the concentration at half of the fitted maximal effect
Target sequence (P15428 whole entry, looked up): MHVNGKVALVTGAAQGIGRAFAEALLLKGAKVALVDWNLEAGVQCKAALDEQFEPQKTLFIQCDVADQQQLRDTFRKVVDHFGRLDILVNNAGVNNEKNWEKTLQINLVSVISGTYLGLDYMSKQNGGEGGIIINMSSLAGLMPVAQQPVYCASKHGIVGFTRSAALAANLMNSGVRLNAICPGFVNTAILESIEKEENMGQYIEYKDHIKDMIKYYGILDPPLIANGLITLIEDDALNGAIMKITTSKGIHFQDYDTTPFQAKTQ
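20 nM HPGD preincubated 15 min at room temperature with compound in 50 mM Tris-HCl pH 8, 0.01% Tween 20. Started with 1 mM NAD+ and 30 uM prostaglandin E2; NADH fluorescence (360/450 nm) read 5 times over 30-s intervals, last minus first.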
NPSR antag = blocks cAMP signaling of the human neuropeptide S receptor. 220,000 compounds, 1% hits. Potency, µM (top dose mostly 38.3 µM), inactives show top-dose activity change, negative = inhibition, usual class: inhibitors. CHO-NPSR cells, cAMP TR-FRET, antagonist mode; further: potency means the concentration at half of the fitted maximal effect; nearly all actives have a fitted effect of over 50% in size
Numbers without * were called inactive; [ ] = remark or other dose. Shown are actives, neighbours in structure and some others; about 11% of the full set was active somewhere. Unless noted, the call rests on the fitted dose curve; in most records, active means well fitted curve in the direction sought with a large enough effect; inconclusive means small, poorly fitted or top-dose-only effect, or another doubt; inactive means no such curve, though single readings can be large; an effect the other way counts as inactive or inconclusive. Unless noted, on the % scale 0 is the no-effect control and ±100 the full control effect.

Results for O=C(O)COc1ccccc1/C=N/NC(=O)c1cccc(S(=O)(=O)Nc2cccc(Cl)c2)c1 ?
IMPase Li cell: 2.8%; ALDH1A1 block: 1.7%; NPSR antag: 4.8%

How did CC(=O)c1ccc(NC(=S)N2CCC(O)CC2)cc1 do in these assays?
PNC assembly inh: -1.7; ALDH1A1 block: -6.9%; IMPase cell inh: 0.8; NPSR antag: 16.3%[46.1 µM]

How did O=C(COC(=O)c1ccc2c(c1)OCO2)Nc1ncc(Cl)cc1Cl do in these assays?
PNC assembly inh: inconclusive; IMPase Li cell: 2.7%; ALDH1A1 block: 1.0%; HPGD inh: -18.8%; NPSR antag: 3.6%

How did COCCCNC(=O)CN(C1CCCCC1)S(=O)(=O)c1ccc(C)cc1 do in these assays?
PNC assembly inh: -13.9; IMPase Li cell: 6.8%[38.3 µM]; ALDH1A1 block: 14.1µM*; IMPase cell inh: -5.3; HPGD inh: -2.2%; NPSR antag: inconclusive

Results for O=C(NCCN1CCCCC1)c1ccco1 ?
PNC assembly inh: inconclusive; IMPase Li cell: -4.8%; ALDH1A1 block: 1.5%; IMPase cell inh: inconclusive; HPGD inh: 0.5%; NPSR antag: 2.9%[46.1 µM]

Results for CCc1ccc(CCC(=O)Nc2ccc(C)c(C)c2)o1 ?
PNC assembly inh: -10.7; IMPase Li cell: 17.4%[38.3 µM]; ALDH1A1 block: 12.6µM*; IMPase cell inh: 9.8; HPGD inh: -25.0%; NPSR antag: inconclusive

Results for CC(C)c1ccc(NC(=O)CCCN2C(=S)NC(C)(C)CC2C)cc1 (configuration not stated) ?
IMPase Li cell: 32.8%; ALDH1A1 block: 5.01µM*; NPSR antag: -14.3%

What do the screens show for `COc1cc(C(=O)Nc2ccccc2N2CCN(S(C)(=O)=O)CC2)cc(OC)c1OC`?
PNC assembly inh: 5.2; IMPase Li cell: -0.6%[38.3 µM]; ALDH1A1 block: -10.1%; IMPase cell inh: -5.9; HPGD inh: -11.3%; NPSR antag: -0.6%[46.1 µM]

How did COc1ccc2c(c1)CC(C1(O)C(=O)Nc3ccccc31)C2=O (configuration not stated) do in these assays?
PNC assembly inh: 10.5; IMPase Li cell: 1.6%[38.3 µM]; ALDH1A1 block: 31.6µM*; IMPase cell inh: 2.4; HPGD inh: -0.9%; NPSR antag: 8.5%[7.67 µM]

How did Cc1nc(NC(=O)/C=C/c2ccccc2)sc1C(=O)N(C)C do in these assays?
PNC assembly inh: inconclusive; IMPase Li cell: -11.4%; ALDH1A1 block: -2.3%; HPGD inh: -3.7%; NPSR antag: 8.6%

What do the screens show for `CN(C)/C=C(/C#N)C(=O)c1cccc(Oc2ccc(C(C)(C)C)cc2)c1`?
PNC assembly inh: -3.7; IMPase Li cell: 36.1%[38.3 µM]; ALDH1A1 block: -8.0%; IMPase cell inh: 3.1; HPGD inh: 22.4µM*; NPSR antag: inconclusive

Results for C/C(N)=C(/C#N)C(=O)COC(=O)c1ccc(C)c(S(=O)(=O)N2CCCCC2)c1 ?
PNC assembly inh: -17.7; IMPase Li cell: 62.4%[38.3 µM]; ALDH1A1 block: inconclusive; IMPase cell inh: 9.5; HPGD inh: 12.6µM*; NPSR antag: inconclusive

How did O=C(CSC(=S)N1CCN(c2ccccc2)CC1)Nc1nc(-c2ccccc2)c(-c2ccccc2)o1 do in these assays?
PNC assembly inh: 15.7; IMPase Li cell: -5.1%; ALDH1A1 block: 1.1%; HPGD inh: -12.0%; NPSR antag: -1.9%

What do the screens show for `Nc1nnc(CC(=O)N/N=C\c2cc([N+](=O)[O-])ccc2O)s1`?
PNC assembly inh: inconclusive; IMPase Li cell: 0.7%; ALDH1A1 block: -8.2%; IMPase cell inh: 1.3; HPGD inh: -29.4%; NPSR antag: -2.9%[46.1 µM]

How did CC(C)N1C(=O)CC2(CC[N+](C)(CCOC(=O)C(c3ccccc3)c3ccccc3)CC2)C1=O (configuration not stated) do in these assays?
PNC assembly inh: -27.3; IMPase Li cell: 7.5%[38.3 µM]; ALDH1A1 block: 25.1µM*; IMPase cell inh: 7.2; HPGD inh: inconclusive; NPSR antag: inconclusive

Results for CCc1ccc2[nH]c(=O)c(CN(Cc3nnnn3C3CCCC3)C3CCCCC3)cc2c1 ?
PNC assembly inh: -1.0; IMPase Li cell: 6.6%[38.3 µM]; ALDH1A1 block: 14.1µM*; IMPase cell inh: 2.5; HPGD inh: -19.0%; NPSR antag: inconclusive

How did COC(=O)CCCC1=CC2=C(c3ccccc3)C(=O)C(C)(OC(=O)C3CCCC3)C(=O)C2=CN1CCc1ccccn1 (configuration not stated) do in these assays?
IMPase Li cell: -5.8%; ALDH1A1 block: inconclusive; HPGD inh: -1.3%; NPSR antag: -4.6%

How did CC1/C=C/C=C/C=C/C=C/C=C/C=C/C=C/C(OC2OC(C)C(O)C(N)C2O)CC2O[C@@](O)(CC(O)CC(O)C(O)CCC(O)CC(O)CC(=O)OC(C)[C@H](C)C1O)CC(O)C2C(=O)O (some centres not stated) do in these assays?
IMPase Li cell: 14.6%; ALDH1A1 block: inconclusive; HPGD inh: inconclusive

Results for COc1ccc(C(=O)COC(=O)C(CCCCN2C(=O)C3C4C=CC(C4)C3C2=O)N2C(=O)C3C4C=CC(C4)C3C2=O)cc1 (configuration not stated) ?
PNC assembly inh: 5.0; IMPase Li cell: 7.2%; ALDH1A1 block: 10µM*; IMPase cell inh: 10.1; HPGD inh: -2.1%; NPSR antag: -2.2%

What do the screens show for `O=C(CSc1ccc2ccccc2c1)NCc1cccs1`?
PNC assembly inh: -21.7; IMPase Li cell: 14.5%; ALDH1A1 block: inconclusive; IMPase cell inh: 2.5; HPGD inh: 7.94µM*; NPSR antag: -12.3%

Results for COc1ccc(NC(=O)c2sc3nc(-c4ccc(OC)cc4)cc(C(F)(F)F)c3c2N)cc1 ?
IMPase cell inh: 2.1

How did COc1ccc(CNc2ccc(C)c(C)c2)cc1 do in these assays?
IMPase Li cell: 4.0%; ALDH1A1 block: -6.1%; NPSR antag: -16.2%

What do the screens show for `O=C(C[n+]1ccc(-c2cc(C(=O)Nc3cccc(C(F)(F)F)c3)c3ccccc3n2)cc1)c1cccc([N+](=O)[O-])c1`?
IMPase Li cell: 8.7%; ALDH1A1 block: -3.7%; NPSR antag: -47.2%

How did O=C(N1CCN(c2ccccc2F)CC1)C12CC3CC(CC(C3)C1)C2 do in these assays?
PNC assembly inh: -15.5; IMPase Li cell: 23.4%; ALDH1A1 block: -27.4%; IMPase cell inh: 2.0; HPGD inh: -15.7%; NPSR antag: inconclusive

Results for O=C(CCc1ccc(O)cc1)c1c(O)cc(O)cc1O[C@H]1OC(CO)C(O)C(O)C1O (some centres not stated) ?
IMPase Li cell: -4.8%; ALDH1A1 block: -9.0%; HPGD inh: 25.1µM*

What do the screens show for `CC(C)(C)c1ccc(-c2csc(NNC3=NCCCCC3)n2)cc1`?
PNC assembly inh: 30.5; IMPase Li cell: 35.5%[38.3 µM]; ALDH1A1 block: -15.4%; IMPase cell inh: 8.7; HPGD inh: -12.9%; NPSR antag: inconclusive
